HT1080NT lethal: kills 2HG-producing HT-1080-NT fibrosarcoma cells; HT-1080-NT fibrosarcoma viability, CellTiter-Glo ATP luminescence, 48 h; Potency, µM (top dose mostly 46.1 µM), without a hit: at the top dose activity, negative = less viability, actives largely listed as cytotoxic; 360,000 compounds, 1.6% hits; AID 686970;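 further: NT is the 2HG producing partner of a matched IDH1 knockdown line; 0% = DMSO-treated cells and -100% = media-only wells without cells; nearly all actives have a fitted effect of over 55% in size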
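Compounds were tested in concentration-response format on HT-1080-NT cells for 48 hours at 37 degrees C. Cell viability came from CellTiter-Glo luminescence; curves were classified by r2, response magnitude and activity.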
HT1080 IDH1KD tx: toxicity to HT-1080 IDH1 knockdown cells (counter line). 360,000 compounds, 2% hits. Potency, µM (doses to about 46.1 µM), for inactives: at the highest dose activity, negative = toxicity, actives largely listed as cytotoxic. HT-1080 IDH1 knockdown viability, ATP luminescence, 48 h;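 further: 0% = DMSO wells and -100% = cell-free medium wells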
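Luminescent ATP read-out (CellTiter-Glo, 10 min at room temperature) after 48 h compound exposure at 37 °C gave viability of IDH1-knockdown HT-1080 cells. Activity was normalised to DMSO and cell-free wells, then fitted as concentration-response curves.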
TDP1 cell noCPT: qHTS for Inhibitors of human tyrosyl-DNA phosphodiesterase 1 (TDP1): qHTS in cells in absence of CPT. DT40 Tdp1-/- hTDP1 cells, no CPT, ATP luminescence, 48 h. Potency, µM (top dose mostly 46.2 µM), without a hit: top-dose activity change, negative = growth inhibition, hits mostly inhibitors. 420,000 compounds, 15% hits; further: nearly all actives have a fitted effect of over 55% in size
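Growth kinetics read by CellTiter-Glo luminescence after ≥48 hr at 37 °C. Cells: DT40 Tdp1-/- stably carrying human TDP1, 400 per well, compound exposure in the absence of CPT (DMSO vehicle).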
KB-3-1 cytotox: kills parental KB-3-1 adenocarcinoma cells. KB-3-1 viability, CellTiter-Glo ATP luminescence, 72 h. Potency, µM (highest dose often 46.1 µM), most hits filed as cytotoxic. 400,000 compounds, 1.4% hits. AID 1347075; further: nearly all actives have a fitted effect of over 60% in size
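KB-3-1 parental drug-naive adenocarcinoma cells in DMEM/10% FBS, incubated 72 h at 37 C with pin-transferred compounds across a concentration series. Viability by CellTiter-Glo luminescence; concentration-response curves fitted after normalization.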
KB-V1 MDR tox: KB-V1 MDR subline cytotoxicity; KB-V1 MDR cells viability, CellTiter-Glo, 72 h; Potency, µM (titrated, usually from 46.1 µM), usual class: cytotoxic; 400,000 compounds, 3.4% hits; AID 1347076; further: nearly all actives have a fitted effect of over 60% in size
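Cytotoxicity via CellTiter-Glo luminescence after 72 h compound exposure at 37 degrees C. Cells: drug-selected KB-V1 line, DMEM phenol-red free plus 10% FBS. Compounds tested at multiple concentrations; normalized data fitted to concentration-effect curves.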
DT40 TDP1 CPT: DT40-hTDP1 cell growth loss with CPT | chicken DT40 Tdp1-/-;hTDP1 cells + 20 nM CPT, ATP luminescence, 48 h | Potency, µM (doses to about 46.2 µM), for the others: at the highest dose activity change, negative = growth inhibition, most hits filed as inhibitors | 420,000 compounds, 12% hits | AID 686979; further: nearly all actives have a fitted effect of over 55% in size
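Cell growth measured by CellTiter-Glo luminescence after a minimum 48 h, 37 C compound exposure with 20 nM CPT in Tdp1-knockout DT40 cells stably expressing hTDP1, seeded 400/well; qHTS titration format.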
Starred values were filed as active, the others as inactive; i = inactive; u = inconclusive; x = not tested or not shown; [ ] = dose if it differs, or a comment. In the library only some 19% were active in any assay of this set; here they are far more common. The call rests on the fitted dose curve; in most records, active means well fitted curve in the direction sought with a large enough effect; inconclusive means small, poorly fitted or top-dose-only effect, or another doubt; inactive means no such curve, though single readings can be large; an effect the other way counts as inactive or inconclusive. Unless noted, on the % scale 0 is the no-effect control and ±100 the full control effect; potency means the concentration at half of the fitted maximal effect.

SMILES	HT1080NT lethal	HT1080 IDH1KD tx	TDP1 cell noCPT	KB-3-1 cytotox	KB-V1 MDR tox	DT40 TDP1 CPT
CC1CCCC(NC(=O)C2CCN(C(=O)Nc3ccccc3)CC2)C1C (centres undefined)	3%	0%	-21%	i	i	-20%
CC1(Oc2ccccc2)CCN(Cc2csc3ccccc23)C1 (centres undefined)	-20%	1%	u	i	i	u
CC(=O)Nc1ccc(CN2C(=O)C(C)(C)ON=C2c2ccc(C(F)(F)F)cc2)cc1	23%	8%	-11%	i	i	-1%
COc1ccc(S(=O)(=O)N2CCN(c3ccccn3)CC2)c(OC)c1	7%	0%	u	i	i	-20%
COc1cc(CN(C)c2ncnc3sccc23)ccc1OC(F)F	-22%	-25%	12µM*	u	8.2µM*	16µM*
COc1ccc(C[C@H]2CN3C(=NC[C@@H]3Cc3ccccc3)N2CCNC(=O)CCC2CCCCC2)cc1	u	u	16µM*	u	16µM*	13µM*
O=C(Oc1cccc(/C=N/NC(=O)c2ccccn2)c1)c1ccc([N+](=O)[O-])cc1	-26%	-20%	u	i	i	-19%
Cc1cc(C)cc(CC(=O)N2CCC2(C)C(=O)NS(=O)(=O)Cc2ccccc2)c1 (centres undefined)	9%	6%	-8%	i	i	9%
COc1ccc(NC(=O)c2c(NC(=O)c3ccc(Br)cc3)sc3c2CCCC3)cc1	x	x	21µM*	u	i	u
COc1cc(OC)c(NS(=O)(=O)c2c(C(=O)N3CCCCCC3)c(C)n(C)c2C)cc1Cl	x	x	21µM*	i	i	u
COCCn1c(=O)[nH]c2cc(C(=O)NCCN3CCN(c4cccc(Cl)c4)CC3)ccc2c1=O	-19%	-25%	3.3µM*	i	i	15µM*
COc1ccc2nc(N(Cc3cccnc3)C(=O)CCc3ccccc3)sc2c1	x	x	-15%	x	x	-11%
COCC(=O)N1CCC2(CC1)CCN(C(=O)NC(C)C)CC2	x	x	-7%	x	x	-1%
Cc1cc(Cl)ccc1NC(=S)NCC(C)C	2%	-1%	29µM*	i	i	u
COc1ccc(CCN2C(=O)CSC2=Nc2ccc(C)cc2C)cc1OC	-17%	-15%	23µM*	u	u	23µM*
COC(=O)CCn1cnc2onc(-c3cc(F)cc(F)c3)c2c1=O	x	x	-28%	i	i	19%
Cc1ccc(C)c(CN2C(=O)CSc3ccc(C(=O)NCCc4ccc(Cl)cc4)cc32)c1	x	x	u	i	i	8.2µM*
CNc1ccccc1C(C)(C)c1cc(-c2cccc(OC)c2)no1	-12%	u	5.2µM*	u	i	4.6µM*
CCOC(=O)c1c(NC(=O)C2c3ccccc3Oc3ccccc32)sc(C(N)=O)c1C	1%	-7%	u	i	i	u
COc1cc2c(cc1NC(=O)c1ccncc1)oc1ccccc12	-20%	u	21µM*	i	i	u
CC(=O)N=c1nc(-c2ccccc2)n(-c2ccccc2)s1	x	x	u	i	i	-10%
N#CCc1ccc(NC(=O)c2cc(S(=O)(=O)N3CCOCC3)ccc2Cl)cc1	-1%	-3%	18µM*	i	i	16µM*
COc1cc2c(cc1OC)C1Cc3ccc(OC)c(OC)c3CN1CC2 (centres undefined)	-3%	3%	7.3µM*	i	i	u
CN(c1ccccc1)S(=O)(=O)c1cc(C(=O)c2nccn2C)ccc1Cl	-6%	6%[9.24 µM]	16µM*	i	i	u
Cc1ccc(Cl)cc1NC(=O)Nc1nnc(N2CCCC(C)C2)s1 (centres undefined)	x	x	-17%	i	i	-2%
SMILES	HT1080NT lethal	HT1080 IDH1KD tx	TDP1 cell noCPT	KB-3-1 cytotox	KB-V1 MDR tox	DT40 TDP1 CPT
CCCCNc1ncnc2c1cnn2-c1ccc(Cl)cc1	12µM*	9.2µM*	4.6µM*	1.6µM*	u	3.7µM*
CCCN(CCC)CCNC(=O)c1cc2c(-c3ccccc3F)nn(C)c2s1	-24%	u	u	i	u	u
COc1ccc(-c2noc(CSc3nnc(C)n3-c3ccc(C)c(C)c3)n2)c(OC)c1	x	x	18µM*	i	i	u
O=C(/C=C/c1c(F)cccc1Cl)N1CCc2ccccc2C1	-8%	-9%	u	i	i	u
CC(C)CN(CCCNC(=O)c1cn(C)c2ccc(S(=O)(=O)N(C)C3CCCCC3)cc2c1=O)CC(C)C	x	x	0%	i	i	8%
CC(=O)N1CCCc2cc(S(=O)(=O)N(C)CC(=O)Nc3ccc(C(C)C)cc3)ccc21	x	x	23µM*	i	i	18µM*
N#CC1=C2SCN(Cc3ccccc3)CN2C(=O)CC1c1ccccc1F (centres undefined)	-3%	-1%	-28%	i	i	-11%
NCc1nc2cccnc2n1Cc1ccccc1Cl	x	x	-1%	i	i	-2%
Cc1nn2c(NCc3ccccn3)cc(C(C)C)nc2c1-c1ccccc1	-27%	u	u	i	u	16µM*
COc1ccc(-c2ccc(CCC(=O)O)n2-c2cc(OC)ccc2OC)cc1	23µM*	u	u	u	u	u
O=C1CC(c2cccc(Cl)c2)Cc2nc(N3CCN(c4ccccc4)CC3)ncc21 (centres undefined)	12%	12%	-4%	i	i	-3%
Cc1c(C)n(Cc2ccc(F)cc2)c2ccc(C(=O)N3CCN(c4ccc(Cl)cc4)CC3)cc12	x	x	u	i	i	18µM*
CO[C@H]1C[C@@H]2CC[C@@H](C)[C@@](O)(O2)C(=O)C(=O)N2CCCC[C@H]2C(=O)O[C@H](C(C)C[C@H]2CC[C@@H](O)[C@H](OC)C2)CC(=O)[C@H](C)/C=C(\C)[C@@H](O)[C@@H](OC)C(=O)[C@H](C)C[C@H](C)/C=C/C=C/C=C/1C (some centres undefined)	x	x	u	x	x	0.0079µM*
O=C(N/N=C/c1cccs1)c1ccccn1	-3%	-13%	-25%	i	u	-5%
CN(C)c1nc(NCc2ccccc2)nc(N/N=C/c2cccc(Br)c2)n1	-17%	u	7.3µM*	i	u	5.8µM*
CC(=O)N1CC2(CC(c3ccc(Cl)cc3Cl)=NO2)CN1c1cccc(Cl)c1 (centres undefined)	-8%	-10%	u	i	i	u
CC(C)(C)C1=CC(=O)C(N2CCOCC2)=CC1=O	-2%	-7%	21µM*	i	i	7.3µM*
Cc1nc(Nc2ccccc2)sc1C(=O)Nc1ccccc1	-17%	-1%	u	i	i	21µM*
